Experimental data reported in the antibiotic and cytotoxicity screens of Wong et al. (2023).
Screen size: about 39,000 compounds; about 3,300 (8.5%) were called active. The list comes from a sample in which actives are over-represented; it also holds similar structures and randomly drawn compounds.

Each molecule was assayed on HepG2 (assay: cytotoxicity call (relative viability < 0.9)). Settings: 10 µM.
In the case of `COc1ccc(NC(=O)Nc2ccc3c(c2)C(=O)N([C@H](C)CO)C[C@H](C)[C@H](CN(C)C(=O)Nc2ccc(C(F)(F)F)cc2)O3)cc1`, the cytotoxicity call is reported as “inactive”. `C[C@@H]1CCCCO[C@H](CN(C)C(=O)Nc2cccc3ccccc23)[C@@H](C)CN([C@H](C)CO)C(=O)c2cc(N(C)C)ccc2O1` was tested, and the cytotoxicity call was “inactive”. In the case of `C[C@H]1CN([C@@H](C)CO)C(=O)c2cc(C#CCN(C)C)cnc2O[C@@H]1CN(C)C(=O)Nc1cc(F)ccc1F`, the cytotoxicity call is reported as “inactive”. With `COc1ccc(NC(=O)Nc2ccc3c(c2)C(=O)N([C@H](C)CO)C[C@@H](C)[C@@H](CN(C)S(=O)(=O)c2ccc(F)cc2)OCCCC[C@H](C)O3)cc1` the cytotoxicity call was “inactive”. In the case of `COc1ccc(S(=O)(=O)Nc2ccc3c(c2)CC(=O)N([C@@H](C)CO)C[C@H](C)[C@H](CN(C)C)O3)cc1`, the cytotoxicity call is reported as “inactive”. `C=CCC[C@@H](Cc1ccc(F)cc1)C(=O)OC[C@@H](Cc1c[nH]c2ccccc12)NC(=O)[C@H](CC=C)CC(=O)N(CCO)Cc1ccccc1` was tested, and the cytotoxicity call was “active”. With `COc1ccc(C#Cc2ccc3c(c2)O[C@@H](CN(C)C(=O)c2ccccn2)[C@H](C)CN([C@H](C)CO)S3(=O)=O)cc1` the cytotoxicity call was “inactive”. For `C[C@H]1CCCCO[C@H](CN(C)S(=O)(=O)c2ccccc2)[C@@H](C)CN([C@@H](C)CO)C(=O)c2cc(NC(=O)C3CCCCC3)ccc2O1`, the cytotoxicity call was “inactive”. In the case of `C[C@H](CO)N1C[C@H](C)[C@H](CN(C)S(=O)(=O)c2ccc(F)cc2)OCCCC[C@H](C)Oc2ccc(NC(=O)NC3CCCCC3)cc2C1=O`, the cytotoxicity call is reported as “active”. In the case of `C[C@@H]1CN([C@H](C)CO)C(=O)c2cc(NC(=O)NC3CCCCC3)ccc2O[C@@H](C)CCCCO[C@@H]1CN(C)S(=O)(=O)c1ccc(Cl)cc1`, the cytotoxicity call is reported as “inactive”. In the case of `CCS(=O)(=O)Nc1ccc2c(c1)C(=O)N(C)[C@H]1CC[C@@H](CC(=O)NCc3ccccc3F)O[C@@H]1CO2`, the cytotoxicity call is reported as “inactive”. For `O=C(CCCCCC(=O)Nc1ccccc1O)N/N=C/C[P+](c1ccccc1)(c1ccccc1)c1ccccc1`, the cytotoxicity call was “inactive”. In the case of `C[C@H](CO)N1C[C@H](C)[C@@H](CN(C)Cc2ccncc2)Oc2c(NC(=O)c3ccncc3)cccc2C1=O`, the cytotoxicity call is reported as “inactive”. With `C[C@H]1CN([C@@H](C)CO)C(=O)c2cccc(NS(=O)(=O)c3cn(C)cn3)c2O[C@@H]1CN(C)CC1CC1` the cytotoxicity call was “inactive”. `C[C@H](CO)N1C[C@H](C)[C@@H](CN(C)S(=O)(=O)c2ccc(Cl)cc2)Oc2ccc(NC(=O)C3CC3)cc2CC1=O` was tested, and the cytotoxicity call was “inactive”. In the case of `C[C@@H]1CN([C@H](C)CO)C(=O)CCCn2nncc2CO[C@H]1CN(C)S(=O)(=O)c1ccccc1C#N`, the cytotoxicity call is reported as “inactive”. With `NNS(=O)(=O)c1ccc(Oc2ccc(S(=O)(=O)NN)cc2)cc1` the cytotoxicity call was “active”. With `Cc1noc(C)c1NC(=O)Nc1ccc2c(c1)C(=O)N([C@@H](C)CO)C[C@H](C)[C@@H](CN(C)Cc1ccncc1)OCCCC[C@H](C)O2` the cytotoxicity call was “inactive”. For `COc1ccc([C@@H]([C@H](Cc2ccccc2)OC(C)=O)N2C[C@H]3C(=NO[C@@H]3[C@@H](OC(C)=O)c3ccccc3)[C@@H]2Cc2ccccc2)cc1`, the cytotoxicity call was “inactive”. `COc1ccccc1C#Cc1ccc2c(c1)O[C@@H](CN(C)C(C)=O)[C@@H](C)CN([C@@H](C)CO)S2(=O)=O` was tested, and the cytotoxicity call was “inactive”. With `CC(C)C#Cc1ccc2c(c1)O[C@@H](CN(C)C(=O)Cc1ccccn1)[C@H](C)CN([C@@H](C)CO)S2(=O)=O` the cytotoxicity call was “inactive”. For `COc1ccc(S(=O)(=O)Nc2ccc3c(c2)CC(=O)N([C@@H](C)CO)C[C@H](C)[C@@H](CN(C)C(=O)NC(C)C)O3)cc1`, the cytotoxicity call was “inactive”. In the case of `C[C@H](CO)N1C[C@H](C)[C@@H](CN(C)CC2CC2)OCCCC[C@H](C)Oc2ccc(NC(=O)Nc3ccc4c(c3)OCO4)cc2C1=O`, the cytotoxicity call is reported as “inactive”. `C[C@@H]1CN([C@@H](C)CO)C(=O)c2cccc(NC(=O)c3cnccn3)c2O[C@@H]1CN(C)C(=O)Nc1ccccc1` was tested, and the cytotoxicity call was “inactive”. For `CC(C)NC(=O)Nc1cccc2c1O[C@@H](CN(C)C(=O)Nc1ccc3c(c1)OCO3)[C@@H](C)CN([C@@H](C)CO)C2=O`, the cytotoxicity call was “inactive”. In the case of `Cc1ccc(S(=O)(=O)Nc2ccc3c(c2)C(=O)N([C@@H](C)CO)C[C@H](C)[C@@H](CN(C)Cc2ccc(-c4ccccc4)cc2)O3)cc1`, the cytotoxicity call is reported as “inactive”. With `C[C@@H]1CN([C@@H](C)CO)C(=O)Cc2cc(NC(=O)CCN3CCOCC3)ccc2O[C@H]1CN(C)Cc1ccc(C(=O)Nc2ccccc2N)cc1` the cytotoxicity call was “inactive”. With `CCNC(=O)c1coc(C)n1` the cytotoxicity call was “inactive”. In the case of `COc1cccc(S(=O)(=O)N2C[C@H](O)COC[C@H]3O[C@@H](CC(=O)NCCCN4CCOCC4)CC[C@@H]32)c1`, the cytotoxicity call is reported as “inactive”. In the case of `Cc1ccc(S(=O)(=O)Nc2ccc3c(c2)C(=O)N([C@H](C)CO)C[C@H](C)[C@@H](CN(C)C(=O)NC2CCCCC2)OCCCC[C@@H](C)O3)cc1`, the cytotoxicity call is reported as “inactive”. With `CN(C)Cc1cn(CC[C@H]2CC[C@@H](NS(=O)(=O)c3ccccc3)[C@@H](CO)O2)nn1` the cytotoxicity call was “inactive”. In the case of `COc1cc2c(cc1OC)C(=O)C(CC1CCN(Cc3ccccc3)CC1)C2.Cl` (stereo not given), the cytotoxicity call is reported as “inactive”. For `O=C(C[C@@H]1C[C@@H]2c3cc(NC(=O)c4ccc5c(c4)OCO5)ccc3O[C@@H]2[C@H](CO)O1)NCc1ccccn1`, the cytotoxicity call was “inactive”. With `COc1cccc(NC(=O)N(C)C[C@H]2Oc3cc(C#Cc4ccncc4)ccc3S(=O)(=O)N([C@H](C)CO)C[C@H]2C)c1` the cytotoxicity call was “active”. In the case of `COCCOC(=O)N1C(=O)[C@@]2(c3cc(C#CC4=CCCCC4)ccc31)[C@H](c1ccc(OCCO)cc1)N1[C@H](c3ccccc3)[C@H](c3ccccc3)OC(=O)[C@H]1[C@@H]2C(=O)N1CCCCCCC1`, the cytotoxicity call is reported as “inactive”. With `C[C@@H]1CCCCO[C@@H](CN(C)Cc2ccc(Cl)c(Cl)c2)[C@H](C)CN([C@@H](C)CO)C(=O)c2cc(NC(=O)Nc3ccc(F)cc3)ccc2O1` the cytotoxicity call was “inactive”. `COc1ccc(-c2cc(=O)c3c(O)cc(OC)cc3o2)cc1` was tested, and the cytotoxicity call was “inactive”. `C[C@@H]1CN([C@H](C)CO)C(=O)c2cc(NC(=O)C3CCCCC3)ccc2O[C@@H](C)CCCCO[C@H]1CN(C)C(=O)Nc1ccc2c(c1)OCO2` was tested, and the cytotoxicity call was “inactive”. In the case of `C[C@@H]1CN([C@H](C)CO)C(=O)c2cc(C#Cc3ccccc3)cnc2O[C@@H]1CN(C)S(=O)(=O)c1ccccc1F`, the cytotoxicity call is reported as “inactive”. With `C[C@H](CO)N1C[C@H](C)[C@@H](CN(C)C(=O)Nc2ccc(F)cc2)OCCCC[C@H](C)Oc2ccc(NC(=O)Nc3ccccc3)cc2C1=O` the cytotoxicity call was “inactive”. For `CN(C)C(=O)C[C@@H]1C=C[C@H](NC(=O)C2CC2)[C@@H](CO)O1`, the cytotoxicity call was “inactive”. For `CCC1C(=O)OCC1Cc1cncn1C.O=[N+]([O-])O` (stereo not given), the cytotoxicity call was “inactive”. With `Cc1noc(C)c1NC(=O)Nc1ccc2c(c1)C(=O)N([C@@H](C)CO)C[C@@H](C)[C@@H](CN(C)C(=O)Nc1cccc3ccccc13)O2` the cytotoxicity call was “inactive”. `C[C@@H]1CCCCO[C@H](CN(C)C(=O)C2CCCCC2)[C@H](C)CN([C@H](C)CO)C(=O)c2cc(NS(=O)(=O)c3ccc(F)cc3)ccc2O1` was tested, and the cytotoxicity call was “inactive”. For `CNC[C@@H]1OCCCC[C@@H](C)Oc2ccc(NS(=O)(=O)c3cn(C)cn3)cc2C(=O)N([C@@H](C)CO)C[C@@H]1C`, the cytotoxicity call was “inactive”. With `C[C@H]1CN([C@@H](C)CO)C(=O)c2cc(NC(=O)Nc3ccc(C(F)(F)F)cc3)ccc2O[C@@H]1CN(C)Cc1ccc(C(F)(F)F)cc1` the cytotoxicity call was “active”. `COc1cc(C(=O)O[C@H]2CC[C@@]3(C)[C@@H]4CC[C@H]5[C@]6(O)C[C@H](O)[C@@]7(O)[C@@H](CN8C[C@@H](C)CC[C@H]8[C@@]7(C)O)[C@]6(O)C[C@@]53O[C@@]24O)cc(OC)c1OC` was tested, and the cytotoxicity call was “inactive”. For `Cc1ccc(S(=O)(=O)Nc2ccc3c(c2)C(=O)N([C@@H](C)CO)C[C@H](C)[C@@H](CN(C)C(=O)Nc2cccc4ccccc24)OCCCC[C@H](C)O3)cc1`, the cytotoxicity call was “inactive”. For `C[C@H](CO)N1C[C@H](C)[C@@H](CN(C)C(=O)CN(C)C)Oc2cc(C#Cc3ccccc3)ccc2S1(=O)=O`, the cytotoxicity call was “active”. In the case of `O=C(C[C@@H]1CC[C@H]2[C@@H](COC[C@H](O)CN2CC2CCOCC2)O1)N1CCOCC1`, the cytotoxicity call is reported as “inactive”. With `C[C@@H]1CN([C@H](C)CO)C(=O)CCCn2cc(nn2)CO[C@@H]1CN(C)C(=O)c1cc(-c2ccccc2)on1` the cytotoxicity call was “inactive”. For `CC(=O)N1CCc2n[nH]c(C(=O)N3CCOCC3)c2C1`, the cytotoxicity call was “inactive”. For `C[C@H]1CN([C@@H](C)CO)C(=O)c2cccc(NC(=O)Nc3ccc(C(F)(F)F)cc3)c2O[C@@H]1CN(C)C(=O)Nc1cccc2ccccc12`, the cytotoxicity call was “active”. With `O=C(CC(=O)N1CCOCC1)N1CCOCC1` the cytotoxicity call was “inactive”. For `CC(=O)CC(c1ccccc1)c1c(O)c2ccccc2oc1=O` (stereo not given), the cytotoxicity call was “active”. In the case of `C=CCOC(=O)[C@H]1[C@@H]2C(=O)O[C@@H](c3ccccc3)[C@@H](c3ccccc3)N2[C@@H](c2ccc(OCCOC(=O)[C@H]3C[C@H]4C(=O)N[C@@H](CC(C)C)C(=O)N4[C@H]3c3ccc(O)cc3)cc2)[C@]12C(=O)Nc1ccccc12`, the cytotoxicity call is reported as “inactive”. With `CC(C)C[C@@](O)(CC(=O)O)C(=O)O` the cytotoxicity call was “inactive”. For `OC[C@H]1O[C@@H](O[C@H]2[C@H](O)[C@@H](O)[C@@H](O)O[C@@H]2CO)[C@H](O)[C@@H](O)[C@@H]1O`, the cytotoxicity call was “inactive”. With `CC(C)NC(=O)Nc1ccc2c(c1)C(=O)N([C@@H](C)CO)C[C@@H](C)[C@H](CN(C)Cc1ccc(-c3ccccc3)cc1)O2` the cytotoxicity call was “inactive”. With `C[C@@H]1CN([C@H](C)CO)C(=O)c2cc(NS(=O)(=O)c3cn(C)cn3)ccc2O[C@@H](C)CCCCO[C@@H]1CN(C)C(=O)CCCN(C)C` the cytotoxicity call was “inactive”. In the case of `C=CCOC(=O)[C@@H]1[C@H]2C(=O)O[C@H](c3ccccc3)[C@H](c3ccccc3)N2[C@H](c2ccc(OCCOC(=O)[C@@H]3C[C@@H]4C(=O)N5CCC[C@H]5C(=O)N4[C@@H]3c3ccc(O)cc3)cc2)[C@@]12C(=O)Nc1ccccc12`, the cytotoxicity call is reported as “inactive”. `NC(=O)NCC#Cc1ccc2c(c1)[C@]1(C(=O)N2)[C@H](C(N)=O)[C@H]2C(=O)O[C@H](c3ccccc3)[C@H](c3ccccc3)N2[C@@H]1c1ccccc1OCCO` was tested, and the cytotoxicity call was “inactive”. In the case of `C[C@@H]1CN([C@@H](C)CO)C(=O)c2cccc(NS(=O)(=O)c3ccccc3)c2O[C@H]1CN(C)Cc1ccc(-c2ccccc2)cc1`, the cytotoxicity call is reported as “inactive”. `C[C@H]1CN([C@@H](C)CO)C(=O)Cc2cc(NC(=O)Nc3cccc4ccccc34)ccc2O[C@H]1CN(C)Cc1ccc(C(=O)O)cc1` was tested, and the cytotoxicity call was “inactive”. `C[C@H](CO)N1C[C@H](C)[C@@H](CN(C)Cc2ccc(C(=O)Nc3ccccc3N)cc2)Oc2ccc(NC(=O)Cc3cn(C)c4ccccc34)cc2CC1=O` was tested, and the cytotoxicity call was “inactive”. In the case of `C[C@H](CO)N1C[C@H](C)[C@H](CN(C)S(C)(=O)=O)Oc2ccc(NC(=O)Cn3cnnn3)cc2CC1=O`, the cytotoxicity call is reported as “inactive”. For `C[C@@H]1CN([C@H](C)CO)C(=O)Cc2cc(NC(=O)Nc3ccccc3)ccc2O[C@@H]1CN(C)Cc1ccc(C(=O)Nc2ccccc2N)cc1`, the cytotoxicity call was “active”. In the case of `CC(=O)NCc1c(I)c(NC(C)=O)c(I)c(C(=O)O)c1I`, the cytotoxicity call is reported as “inactive”. `O=C(CN1CCOCC1)N[C@@H]1CC[C@H](CCn2cc(C3CC3)nn2)O[C@@H]1CO` was tested, and the cytotoxicity call was “inactive”. In the case of `O=C(Nc1ccccc1)c1ccccc1`, the cytotoxicity call is reported as “inactive”. For `C[C@@H]1CN([C@H](C)CO)C(=O)Cc2cc(NC(=O)Nc3ccc(F)cc3)ccc2O[C@H]1CN(C)CC1CCCCC1`, the cytotoxicity call was “active”. `C[C@@H]1CCCCO[C@H](CN(C)Cc2ccc(C(F)(F)F)cc2)[C@H](C)CN([C@H](C)CO)C(=O)c2cc(NS(=O)(=O)c3ccccc3)ccc2O1` was tested, and the cytotoxicity call was “inactive”. `C[C@@H]1CCCCO[C@@H](CN(C)C(=O)Nc2ccc3c(c2)OCO3)[C@H](C)CN([C@H](C)CO)C(=O)c2cc(NC(=O)C3CCCCC3)ccc2O1` was tested, and the cytotoxicity call was “inactive”. For `C[C@@H]1CCCCO[C@@H](CN(C)Cc2ccc(C(F)(F)F)cc2)[C@@H](C)CN([C@H](C)CO)C(=O)c2cc(NS(=O)(=O)c3ccccc3)ccc2O1`, the cytotoxicity call was “active”. With `O=C(OC[C@H]1O[C@@H](OC(=O)c2cc(O)c(O)c(O)c2)[C@H](O)[C@@H](OC(=O)c2cc(O)c(O)c(O)c2)[C@@H]1O)c1cc(O)c(O)c(O)c1` the cytotoxicity call was “active”.
